Reference: PubChem BioAssay AID485364 (National Center for Advancing Translational Sciences (NCATS), 2010)
Among all 360,000 compounds or so, about 11,000 (3.1%) were called active. Another 4% or so got no clear call; they are omitted. Shown is part of a subset that was picked to be rich in actives. Unmarked numbers belong to inactive results. The call rests on the fitted dose curve; in most records, active means well fitted inhibition curve with a large enough effect; inconclusive means small, poorly fitted or top-dose-only effect; inactive means no such curve, though single readings can be large or run the other way.

The compounds below were run against Schistosoma mansoni thioredoxin glutathione reductase (TGR) (UniProt Q962Y6) (assay: qHTS Assay for the Inhibitors of Schistosoma Mansoni Peroxiredoxins). Conditions: purified TGR, DTNB reduction, TNB absorbance 405 nm; series mostly up to 114 µM; activity change, negative = inhibition: at the top concentration.
How it was run: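 Kinetic colorimetric format: TGR-catalysed, NADPH-driven DTNB reduction monitored via TNB absorbance. Enzyme dispensed at 20 nM; compound exposure 15 min at room temperature before reaction start.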
Further: nearly all actives have a fitted effect of over 60% in size.
On the % scale 0 is the no-effect control and ±100 the full control effect; potency means the concentration at half of the fitted maximal effect.

Row | Structure (SMILES) | activity change, negative = inhibition | Potency
1 | Cc1cc(C)cc(NC(=O)CCCc2nc(-c3ccccc3Cl)no2)c1 | 6.16% | –
2 | CCN1CCN(CCCNC(=O)c2cnn(-c3ccc(C)cc3C)c2C2CCN(C(=O)OC(C)(C)C)CC2)CC1 | 6.79% | –
3 | COC(=O)C1=NN(c2ccccc2)C2C(=O)N(c3ccccc3OC)C(=O)C12 (centres undefined) | 2.8% | –
4 | O=C(Nc1ccccc1N1CCOCC1)c1csc2c1CCCC2 | -5.36% | –
5 | COC(=O)COc1ccc2c(c1C)O/C(=C\c1ccco1)C2=O | – | 10 µM (active)
6 | Cc1cc(C)c(S(=O)(=O)n2cc(C(C)C(N)C(=O)O)c3ccccc32)c(C)c1 (centres undefined) | – | 10 µM (active)
7 | Fc1ccc(N2CCN(Cc3ccc4c(c3)OCO4)CC2)cc1 | 8.45% [at 11.4 µM] | –
8 | COc1cn(CC(=O)Nc2cccc(C)c2C)c(CN2CCCCC2)cc1=O | 18.7% | –
9 | Cc1onc(NC(=O)c2ccc([N+](=O)[O-])o2)c1Br | – | 28.2 µM (active)
10 | Cc1occc1C(=O)N1CCCc2ccccc21 | – | 44.7 µM (active)
11 | CCOC(=O)c1ccccc1CN1C(=O)c2ccccc2S1(=O)=O | -0.286% | –
12 | CCC1CCCCN1C(=O)Cn1c(=O)n(CCCCCC(=O)NCc2ccccc2)c(=O)c2sccc21 (centres undefined) | -7.45% | –
13 | CCOC(=O)CSc1ccccn1 | 2.94% | –
14 | CC(C)NC(=O)c1nn(-c2ccccc2F)nc1CO | 8.65% | –
15 | COC(=O)C1=C(C)N(c2ccc(Br)cc2)C(=O)/C1=C\c1ccco1 | – | 35.5 µM (active)
16 | CC(C)Oc1ccc(CNC(=O)C2CCN(c3nc4ccccc4n(C)c3=O)CC2)cc1 | 1.86% | –
17 | Cc1nnc(SCC2=C(C(=O)O)N3C(=O)C(NC(=O)Cn4nc(C)c(Cl)c4C)C3SC2)s1 (centres undefined) | – | 10 µM (active)
18 | CC(C)S(=O)(=O)c1oc(-c2ccc(F)cc2)nc1S(=O)(=O)c1ccc(F)cc1 | – | 2.24 µM (active)
19 | CCOc1ccc(Nc2nc3c(S(=O)(=O)c4cccc(Cl)c4)nnn3c3ccsc23)cc1 | 0.289% | –
20 | O=C(NCc1ccco1)c1cccn2c(=O)c3c4c(sc3nc12)CCCC4 | – | 12.6 µM (active)
21 | CCOc1ccc(CN(CCCl)CCCl)cc1C(=O)OC | – | 14.1 µM (active)
22 | CCOc1ccc(OCC)c(NS(=O)(=O)c2ccc3[nH]c(=O)ccc3c2)c1 | 5.65% | –

Row | Structure (SMILES) | activity change, negative = inhibition | Potency
23 | COc1cc(C(=O)NCCS(=O)(=O)N2CCN(c3ccccc3)CC2)cc(OC)c1OC | 7.43% | –
24 | O=C(COC(=O)[C@H](Cc1ccccc1)NC(=O)c1cccs1)Nc1cc(F)ccc1F | 2.43% | –
25 | Cn1c2ccc(F)cc2c2nnc(NN)nc21 | – | 50.1 µM (active)
26 | Cc1cccc(N2CCN(C(=O)Cn3ncc4c5ccccc5n(C)c4c3=O)CC2C)c1 (centres undefined) | 5.55% | –
27 | CC(C)CC(NS(=O)(=O)c1ccc2c(c1)oc(=O)n2C)C(=O)NCc1ccccc1Cl (centres undefined) | -2.66% | –
28 | CCOC(=O)c1cccc(NC(=O)Cn2cnc3nc4c(cc3c2=O)CCCC4)c1 | 8.05% | –
29 | Cc1cccc(OCCCC(=O)Nc2sc3c(c2C(N)=O)CCC(C)C3)c1 (centres undefined) | 0.261% | –
30 | CCOC(=O)/C=C/C(=O)OCC(=O)NC(c1ccccc1)c1ccccc1 | – | 15.8 µM (active)
31 | COC(=O)/C=C\C(=O)Nc1cccc([N+](=O)[O-])c1 | – | 0.794 µM (active)
32 | COc1ccc(-c2cc(C(F)(F)F)n3nc(-c4ccccc4)cc3n2)cc1OC | 1.04% | –
33 | O=Cc1c(Nc2ccccc2Cl)nc2ccccn2c1=O | – | 10 µM (active)
34 | CCOC(=O)c1oc2ccc(S(=O)(=O)n3nc(-c4ccccc4OC)cc3N)cc2c1C | 0.311% | –
35 | Cc1ccc(-c2c3c(=O)n(C)c(=O)n(C)c3cn2-c2ccccc2O)cc1 | -26.9% | –
36 | CCCS(=O)(=O)N1CCC(n2c(C(F)(F)F)nc3cccnc32)CC1 | -6.19% | –
37 | CCOc1ccccc1NC(=O)CCn1cnnn1 | -2.07% | –
38 | CCCOC(=O)c1c(NC(=O)c2cc3nc(-c4ccc(OC)cc4)cc(C(F)(F)F)n3n2)sc2c1CCCC2 | 53.4% | –
39 | Cc1ccccc1CN1CCC(CNC(=O)c2c(C)oc3ncnc(N4CCCCC4)c23)CC1 | 9.84% | –
40 | CC(C)(C)c1ccc(S(=O)(=O)Nc2ccc(O)c(Sc3nc4ccccc4s3)c2)cc1 | 1.84% | –
41 | CCCNC(=O)C1CCC(Cn2c(=O)c3sccc3n(Cc3ccccc3F)c2=O)CC1 (centres undefined) | -0.604% | –
42 | CCOc1ccc(N(Cc2ccccc2)C(=O)c2nc(SCC)ncc2Cl)cc1 | 8.83% | –
43 | Brc1cc(/C=N/n2cnnc2)oc1Br | -8.99% | –
44 | CCC(c1nnnn1C1CCCC1)N(Cc1cccs1)Cc1cc2cccc(C)c2[nH]c1=O (centres undefined) | 3.03% | –

Row | Structure (SMILES) | activity change, negative = inhibition | Potency
45 | CC(C)CC(=O)NCC(c1ccc2c(c1)OCO2)N1CCN(c2ccc(F)cc2)CC1 (centres undefined) | -0.444% | –
46 | COc1ccccc1NC(=O)[C@H](COCc1ccccc1)NC(=O)OC(C)(C)C | -24.2% | –
47 | COc1ccc(C(=O)C2CN(C)CC2C(=O)c2ccc(OC)cc2)cc1 (centres undefined) | -1.68% | –
48 | COc1ccccc1N1CCN(C(CNC(=O)C(=O)NCc2ccc(C)cc2)c2cccnc2)CC1 (centres undefined) | -3.19% | –
49 | Cc1nnc(N2CCCC(C(=O)NCCN(C)C)C2)c2nn(-c3ccccc3)c(C)c12 (centres undefined) | 38.7% | –
50 | O=[N+]([O-])c1cccc(S(=O)(=O)NCc2ccccn2)c1 | -6.1% | –
51 | COc1ccc(CNC(=O)Cn2nnc(-c3ccc(S(C)(=O)=O)cc3)n2)cc1 | -1.93% | –
52 | CCOc1ccc(CNC(=O)c2cc(-c3ccc(Cl)s3)nc3ccccc23)cc1 | -1.13% | –
53 | CCCCC(CC)CNC(=O)C1CCN(S(=O)(=O)c2cccc3nsnc23)CC1 (centres undefined) | -3.56% | –
54 | COc1ccc(/C(C)=N/NC(=O)c2ccc3nc[nH]c3c2)cc1 | -6.56% | –
55 | CCN(CCCNC(=O)c1cc(Nc2ccc(OC)cc2)nc2ccccc12)c1cccc(C)c1 | -0.0604% | –
56 | CCC(=O)N1CCc2cc(S(=O)(=O)NC(C(=O)Nc3ccc(C(C)=O)cc3)C(C)C)ccc21 (centres undefined) | -2.24% | –
57 | CCc1ccccc1N1CC(c2nc3ccccc3n2CCCCOc2ccccc2)CC1=O (centres undefined) | 5.87% | –
58 | CC1Cc2cc(/C(O)=C3\C(=O)C(=O)N(CCN4CCOCC4)C3c3ccccc3F)ccc2O1 (centres undefined) | -26.7% | –
59 | COc1cc(C(=O)NCCc2csc3nc(-c4ccccc4C)nn23)cc(OC)c1OC | -4.46% | –
60 | Cc1c(NC(=O)CCCOc2ccccc2)cccc1[N+](=O)[O-] | -7.24% | –
61 | C=CCn1c(SCc2ccc(C(=O)NCCO)cc2)nc2ccccc2c1=O | -27.7% | –
62 | CCOC(=O)c1c(C)oc2ccc(N(C(=O)c3ccncc3)S(=O)(=O)c3ccc(CC)cc3)cc12 | -2.52% | –
63 | Cc1ccc(C)c(N2CCN(S(=O)(=O)c3ccc4c(c3)C(C(C)C)C(=O)N4)CC2)c1 (centres undefined) | 7.18% | –
64 | Cc1c(Cl)cccc1NC(=O)N1CCN(C(=O)c2nsc3ccccc23)CC1 | -2.35% | –
